Compounds with a hit are over-represented: about 3.5% of the library has one in this group of screens.
KCNK3 inh: human KCNK3 channel inhibition, primary screen. CHO-KCNK3 thallium flux, FluxOR fluorescence; hits give low values. B-score at 10 µM. AID 602410. O14649. actives 0.84% (n = 340,000);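 active = B-score under library mean minus 4 SD, starting fluorescence ratio at most library mean plus 5 SD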;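 note: more negative B-score means stronger inhibition of thallium flux through KCNK3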
Kir21 block: Kir2.1 (mouse) channel inhibition; AID 1672; HEK293-Kir2.1, FluxOR thallium flux fluorescence; hits give low values; actives 0.85% (n = 310,000); B-score at 10 µM;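 active = fluorescence ratio B-score at or below minus 3 SD of library scores, with starting-brightness B-score within 2 SD, cut at about -4.2 in these data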;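 note: channel flux triggered by added potassium and thallium sulfate stimulus; B-score of peak minus minimum fluorescence over baseline after thallium stimulus; more negative B-score means stronger Kir2.1 block with less thallium influx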
ANO1 activ: activators or potentiators of mouse TMEM16A chloride channel | B-score at 10 µM | AID 623877 | Q8BHY3 | actives 0.3% (n = 340,000) | HEK293 TMEM16A/YFP-H148Q/I152L, iodide quench fluorescence; hits give low values;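 active = fluorescence-ratio B-score plate-corrected deviation score at least 3 library SD below zero, with starting fluorescence score within 5 deviations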;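 note: channel opened by trigger with iodide after compound preincubation; score built on the fluorescence ratio of max minus min over baseline; more negative score means more quench and so TMEM16A activation or potentiation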
KCNK9 inh: inhibitors of human KCNK9 two-pore domain potassium channel | Q9NPC2 | HEK293 KCNK9, FluxOR thallium flux fluorescence; hits give low values | B-score at 10 µM | actives 1.2% (n = 310,000);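 active = ratio B-score over 3 SD below the library mean, with starting fluorescence within 5 SD of its mean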;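 note: negative B-score means less thallium flux so channel inhibition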
TMEM16A inh: inhibitors of mouse TMEM16A calcium-activated chloride channel | Q8BHY3 | HEK293 TMEM16A/YFP iodide influx fluorescence, ionomycin | normalized B-score (activity score, 25-100; higher = stronger inhibition) at 10 µM | actives 1.2% (n = 310,000);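 active = ratio plate-corrected score three or more library SD toward inhibition, starting fluorescence score within five deviations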;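 note: score derived from kinetic fluorescence span divided by baseline fluorescence per well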
Numbers stand for hits; n = inactive; x = no result given.

SMILES	KCNK3 inh	Kir21 block	ANO1 activ	KCNK9 inh	TMEM16A inh
Cc1ccccc1C(=O)NNC(=S)NC(=O)c1ccc(Cl)cc1Cl	n	n	n	n	100
O=C(CCS(=O)(=O)c1ccc(Br)s1)NC1CCCCCC1	n	-11	n	n	n
CC(C)(C)c1ccc(-c2cc(C(=O)NNC(=O)Nc3ccccc3)c3ccccc3n2)cc1	-10	n	n	n	n
COc1ccc(CC2(CO)CCN(Cc3cc4ccccc4o3)CC2)cc1	n	n	n	n	25
CN1CCN(CC#CCn2c3ccccc3c3ccccc32)CC1	n	-7.08	n	n	n
O=C(Cn1c(=O)sc2ccccc21)Nc1ccc(O)cc1	n	n	n	n	n
CCSc1nnc(NC(=O)C(CC)(C(F)(F)F)C(F)(F)F)s1	n	n	n	n	100
COCCn1c(-c2ccccc2)csc1=Nc1cccnc1	n	n	n	n	25
CC(C)(C)C1CCC2(CC1)C(C#N)=C(SCC(=O)Nc1ccccc1)NC(=O)C2C#N (configuration not stated)	n	n	n	n	100
O=C(Cn1c(=O)n(Cc2ccco2)c(=O)c2c3c(sc21)CCCCC3)c1ccccc1	n	n	n	n	n
CC1CC(C)CN(CCOCCSc2ccc(Cl)cc2)C1 (configuration not stated)	n	-4.5	n	n	n
O=C(C1=C[C@@H](c2ccccc2)C[C@@H](OCCCCO)O1)N1CCOCC1	n	n	n	n	100
CC(C)Cn1nc(NC(=O)C(C)(C)C)c2cc3ccccc3nc21	n	n	n	n	n
CCC(=O)N(c1ccc(C(=O)O)cc1)c1nc(-c2ccc(OC)cc2)c(C)s1	n	n	n	n	n
Cc1c(N=Cc2cccnc2)c(=O)n(-c2ccccc2)n1C	n	n	n	n	n
O=C(O)c1ccc(/C=N\Nc2ccc(S(=O)(=O)N3CCOCC3)cc2[N+](=O)[O-])cc1	n	n	n	n	n
Cc1cccc(OCC(O)CN2CCNCC2)c1 (configuration not stated)	n	n	n	n	n
C#CCOCCOCCOCCNc1nc(N2CCN(C(=O)CCCCCCCCCCNC(=O)[C@H](CCC(=O)O)n3cc(CCCCCN)nn3)CC2)nc(N2CCN(C(=O)CCCCCCCCCCNC(=O)[C@@H]([C@H](C)O)n3cc(C)nn3)CC2)n1	n	x	n	x	n
CCN(CC)CCN(CC(=O)N(C1CCCCC1)C1CCCCC1)C(=O)c1ccco1	n	-4.4	n	n	n
COC(=O)C1=C(C(=O)OC)[C@]2([C@H]3CC=CCN[C@@H](Cc4ccccc4)C(=O)N3Cc3ccccc3)C=C[C@H]1O2	n	x	-10	x	x
CCOc1ccc(NS(=O)(=O)c2ccc(C(=O)N3CCN(C(C)=O)CC3)cc2)cc1	n	n	n	n	n
Cc1cc(C)c(OCCNCc2ccccc2)c(C)c1	n	-5.01	n	n	n
O=C(c1cc(COc2ccc(F)cc2Cl)on1)N1CCc2sccc2C1	n	n	n	n	n
Cc1cc(C)c(S(=O)(=O)NCc2ccc3c(c2)OCO3)c(C)c1	n	n	n	n	n
CCN(CC)S(=O)(=O)c1ccc(N2CCOCC2)c(NC(=O)c2ccccc2)c1	n	n	n	n	n
SMILES	KCNK3 inh	Kir21 block	ANO1 activ	KCNK9 inh	TMEM16A inh
CCOc1ccc(C(c2c(NC(=O)c3ccco3)sc(C)c2C)N2CCOCC2)cc1 (configuration not stated)	-11	x	n	x	x
O=C(NC1CCSc2ccccc21)c1ccccc1F (configuration not stated)	n	n	n	n	n
C#CCOc1ccc(/C=C2/C(=O)ON=C2C)cc1Br	n	n	n	n	n
CC(C)CC(=O)/C(=C\c1ccc(Cl)cc1Cl)n1cncn1	n	-8.2	-7.1	n	x
CCCCN(Cc1cccs1)S(=O)(=O)c1csc(C(N)=O)c1	n	-7.8	n	n	n
COC(=O)c1cc(NS(=O)(=O)c2ccc(C)c3ccccc23)ccc1N1CCOCC1	n	n	n	n	n
COc1ccc(OCCCC(=O)N2CCCc3ccccc32)cc1	n	n	-6.4	n	n
O=C(CCNC(=O)c1ccc([N+](=O)[O-])cc1)Oc1ccc(F)c(F)c1	n	x	n	x	x
COc1ccc(OCC(O)Cn2c(=N)n(Cc3ccccc3)c3ccccc32)cc1 (configuration not stated)	n	-7.3	n	n	n
Cc1nc(CS(=O)(=O)c2ccc(Cl)cc2)cc(Sc2ccc(Cl)cc2)n1	n	-4.8	n	-6.6	n
CSc1nc(NS(=O)(=O)c2ccc(F)cc2F)nn1C	n	n	n	n	n
COc1ccc(CN2CCN(S(=O)(=O)c3ccccc3)CC2)c(OC)c1OC	n	n	n	n	n
Cc1ccc(-c2noc(CCC(=O)NC3CCCC3)n2)cc1	n	n	n	n	n
Cc1ccc2nc3c(c(Nc4ccccc4)c2c1)CCC3	n	-4.4	n	n	n
C#CCOCCOCCOCCNc1nc(N2CCN(C(=O)CCCCCCCCCCNC(=O)[C@H]([C@@H](C)CC)n3cc(CCCCCN)nn3)CC2)nc(N2CCN(C(=O)CCCCCCCCCCNC(=O)[C@@H]([C@H](C)O)n3cc(C)nn3)CC2)n1	n	x	-12	x	n
COc1ccc(CN(C)C(C)C(=O)Nc2ccc(S(=O)(=O)N3CCCCC3)cc2)c(OC)c1 (configuration not stated)	n	x	n	x	x
O=C(COC(=O)C1CC2C=CC1C2)Nc1cccc(S(=O)(=O)N2CCCCCC2)c1 (configuration not stated)	n	n	n	n	100
O=C(NCCC(c1ccccc1)c1ccccc1)c1cccs1	n	n	n	-7	n
CCN=C1SC(C(=O)Nc2cccc(Br)c2)CC(=O)N1CC (configuration not stated)	n	n	n	-7.1	n
COCCNC(=O)COC(=O)c1[nH]c(C)c(C(C)=O)c1C	n	n	n	n	100
Cc1ccccc1OCC(=O)N1CCc2ccccc2C1	n	n	n	n	n
O=C(Nc1ccc2ccccc2n1)c1ccccc1Br	n	n	n	n	n
Cc1nn(S(=O)(=O)c2ccccc2)c(C)c1S(=O)(=O)N1CCOCC1	n	n	n	n	n
Cc1c(NS(=O)(=O)c2ccc3c(c2)OCCO3)cccc1-c1nc2cccnc2s1	n	n	n	n	25
CC(C(=O)NCCCc1ccccc1)c1ccc([N+](=O)[O-])cc1 (configuration not stated)	n	-4.4	n	n	n
SMILES	KCNK3 inh	Kir21 block	ANO1 activ	KCNK9 inh	TMEM16A inh
CC1CCC(C(C)C)C(OC(=O)Cn2c(-c3ccc(F)cc3)[n+](C)c3ccccc32)C1 (configuration not stated)	n	x	n	x	100
CC(=O)N1Cc2ccccc2C(C)CC12CCCC2 (configuration not stated)	n	-5.1	n	n	n
COc1ccc(/C=C2/C(=O)OCc3cc(OC)c(OC)cc32)cc1	n	n	n	n	n
CC(C)C1(C(C)C)OC(=O)c2ccccc21	n	n	n	n	n
O=S(=O)(NCC1(N2CCOCC2)CCCCC1)c1ccc(Cl)cc1C(F)(F)F	n	n	-18	n	n
CCN(Cc1ccccc1)C(c1ccc(C)cc1)c1nnnn1C(C)(C)C (configuration not stated)	n	n	n	-7.8	n
N#CC(C#N)=NNc1ccc(S(=O)(=O)N2CCCCC2)cc1	n	n	n	n	100
CCOc1ccc(C(C(=O)NC(C)(C)C)N(CCOC)C(=O)CCC(=O)Nc2ccccn2)cc1 (configuration not stated)	n	n	n	n	n
Cc1ccc(NC(=O)c2ccc(-n3cncn3)c([N+](=O)[O-])c2)cc1	n	n	n	n	n
